Only some compounds are listed: those with a hit (about 19% of all), similar ones and a draw of the others.
TDP1 cell CPT: qHTS for Inhibitors of human tyrosyl-DNA phosphodiesterase 1 (TDP1): qHTS in cells in presence of CPT | AID 686979, 2013 | Potency, µM (doses to about 46.2 µM), for the others: at the highest dose activity change, negative = growth inhibition, hits mostly inhibitors | hit rate 12% among 420,000 | chicken DT40 Tdp1-/-;hTDP1 cells + 20 nM CPT, ATP luminescence, 48 h; note: potency is the fitted concentration of half-maximal effect; nearly all actives have a fitted effect of over 55% in size
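Chicken DT40 Tdp1-/- cells stably complemented with human TDP1 were seeded at 400 cells/well in medium containing 20 nM camptothecin, exposed to pin-transferred compounds, and grown at 37 °C for at least 48 hr. Viability was read as ATP luminescence.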
HT1080 IDH1KD tx: qHTS for induction of synthetic lethality in tumor cells producing 2HG: qHTS for the HT-1080-IDH1KD cell line; AID 686971, 2013; hit rate 2% among 360,000; HT-1080 IDH1 knockdown viability, ATP luminescence, 48 h; Potency, µM (doses to about 46.1 µM), without a hit: at the top dose activity, negative = toxicity, actives largely listed as cytotoxic;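 note: potency is the fitted concentration of half-maximal effect; 0% = DMSO wells and -100% = cell-free medium wells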
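Assay cells: HT-1080 with IDH1 knockdown, 750 per well, RPMI/5% FBS. Exposure: 48 h at 37 °C following 2 h pre-incubation. Read: CellTiter-Glo luminescence; fitted concentration-response, curve class assigned.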
HT1080-NT tox: qHTS for induction of synthetic lethality in tumor cells producing 2HG: qHTS for the HT-1080-NT fibrosarcoma cell line | HT-1080-NT fibrosarcoma viability, CellTiter-Glo ATP luminescence, 48 h | Potency, µM (top dose mostly 46.1 µM), inactives show at the highest dose activity, negative = less viability, usual class: cytotoxic | hit rate 1.6% among 360,000;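 note: NT is the 2HG producing partner of a matched IDH1 knockdown line; potency is the fitted concentration of half-maximal effect; 0% = DMSO-treated cells and -100% = media-only wells without cells; nearly all actives have a fitted effect of over 55% in size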
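Viability of the 2HG-overproducing fibrosarcoma line after 48 hours of compound exposure at 37 degrees C was determined by luminescence with CellTiter-Glo, and concentration-effect curves were then fitted and categorized.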
IL1B secr inh: qHTS for Inhibitors of Inflammasome Signaling: IL-1-beta AlphaLISA Primary Screen | THP-1 LPS/ATP IL-1B secretion, AlphaLISA, 16 h; stronger effect = lower value | activity change, % at 57.5 µM | hit rate 4.7% among 360,000 | AID 743279, 2014; in the data active = activity change below about -50%; inconclusive = mostly about -30% to -49%
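THP-1 cells pretreated 1 hr with compounds (up to 57.5 uM final), then stimulated with LPS (250 ng/mL final) plus ATP (1.25 mM final); secreted IL-1B measured by AlphaLISA after 16 hr, decreased signal indicating inhibition.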
TDP1 cell noCPT: qHTS for Inhibitors of human tyrosyl-DNA phosphodiesterase 1 (TDP1): qHTS in cells in absence of CPT. DT40 Tdp1-/- hTDP1 cells, no CPT, ATP luminescence, 48 h. Potency, µM (doses to about 46.2 µM), for inactives: at the top dose activity change, negative = growth inhibition, usual class: inhibitors. hit rate 15% among 420,000. AID 686978, 2013; note: potency is the fitted concentration of half-maximal effect; nearly all actives have a fitted effect of over 55% in size
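Luminescent ATP content (CellTiter-Glo) served as the growth readout. Knockout chicken DT40 cells expressing human TDP1 were exposed to compounds without camptothecin for a minimum 48 hr at 37 °C.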
ELG1 repair inh: qHTS screen for small molecules that inhibit ELG1-dependent DNA repair in human embryonic kidney (HEK293T) cells expressing luciferase-tagged ELG1; Potency, µM (series often up to 46.1 µM), for the others: at the highest dose activity change, negative = inhibition, hits mostly inhibitors; HEK293T ELG1-luciferase reporter, luminescence, 16 h; DNA damage induced by 5-fluorouridine; hit rate 2.3% among 330,000; AID 504467, 2011; note: potency is the fitted concentration of half-maximal effect; nearly all actives have a fitted effect of over 55% in size
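In this reporter screen, reduction of luminescence relative to DMSO vehicle indicated activity. Compounds and 5-fluorouridine were added together to 2,000 cells per well, incubated for 16 hr at 37 °C, then developed with ONE-Glo.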
* = called active by the depositor; ? = inconclusive; . = not tested or not shown; [ ] = remark or other dose. Unless noted, calls come from the whole dose curve; as a rule, active = well fitted curve in the direction sought with a large enough effect; inconclusive = small, poorly fitted or top-dose-only effect, or another doubt; inactive = no such curve, though single readings can be large; an effect the other way counts as inactive or inconclusive. Unless noted, % is set by controls: 0 for no effect and ±100 for the full control effect.

SMILES	TDP1 cell CPT	HT1080 IDH1KD tx	HT1080-NT tox	IL1B secr inh	TDP1 cell noCPT	ELG1 repair inh
Cc1ccc(-c2cc(C(=O)N3CCN(S(=O)(=O)c4ccc(Br)s4)CC3)[nH]n2)cc1C	15µM*	.	.	.	13µM*	.
CCOC(=O)Cc1csc(NC(=O)c2ccc(S(=O)(=O)N3CCOCC3)cc2)n1	-20%	-12%	-2%	?	?	0%
CCOC(=O)c1[nH]c2ccccc2c1NC(=O)c1ccc(Br)o1	?	-1%[9.24 µM]	?	-17	?	23µM*
COc1ccc2c(c1)[nH]c1c(N3CCSCC3)ncnc12	7.3µM*	15µM*	?	.	8.2µM*	9.2µM*
CCCCC1=CC2=CC(=O)C(C)(OC(=O)CC)C(=O)C2=CN1CCc1c[nH]c2ccccc12 (stereo not given)	?	-2%	-20%	26	16µM*	2%
Cc1ccc(CN(C)C(=O)COc2ccc(S(=O)(=O)N3CCCC3)cc2[N+](=O)[O-])c(C)c1	?	0%	-7%	-1	?	?
Cc1ccc(OCc2nc3ccccc3n2C(C(=O)NC(C)(C)C)c2ccncc2)cc1 (stereo not given)	-6%	0%	16%	-21	2%	.
CCCN(C(=O)CCc1nc(-c2ccccc2F)no1)c1ccc(CC)cc1	-99%	.	.	.	?	.
COc1ccc(C2(CNC(=O)c3ccc(OC)c([N+](=O)[O-])c3)CCCCC2)cc1OC	?	22%	3%	-15	21µM*	15µM*
CC12CC3CC(C)(C1)CC(C(=O)N1CCN(C(=O)c4ccco4)CC1)(C3)C2	?	-15%	-11%	-7	?	-1%
Cn1c(=Nc2ccccc2)sc2ccccc21	-14%	4%	-1%	15	-3%	?
CCCC(=O)N(CCN1CCOCC1)c1nc2c(OC)ccc(OC)c2s1	-9%	1%	-9%	?	11%	3%
O=C(NN=C1c2ccccc2-c2ccccc21)c1ccccc1	?	-4%	-29%	-12	?	4%
O=C(CSc1nnc(-c2ccc(F)cc2)o1)Nc1ccc(S(=O)(=O)N2CCCC2)cc1	?	1%	10%	-4	-15%	26%
Cc1ccc(C)c(S(=O)(=O)N2CCN(C(=O)CSC(=S)N3CCCC3)CC2)c1	-4%	-11%	-9%	-4	-23%	?
Cn1cccc1/C=N/n1c(-c2ccco2)n[nH]c1=S	16%	3%	2%	9	1%	-6%
O=C(O)c1cccc(N2C(=O)/C(=C/c3ccc(SCc4ccc(Cl)cc4)o3)SC2=S)c1	21µM*	?	-15%	93	?	-8%
CCOC(=O)C1CCCN(c2cc(C)nc3cc(-c4ccc(F)cc4)nn23)C1 (stereo not given)	23µM*	?	?	14	23µM*	?
CCN(CC)S(=O)(=O)c1cc(NC(=O)Cc2ccsc2)ccc1C	-24%	-25%	-14%	8	?	-27%
COc1ccc(Nc2c3c(nc4c(-c5ccccc5)c(C)nn24)CCC3)cc1	9%	10%	16%	0	4%	15µM*
O=[N+]([O-])c1ccccc1N/N=C/c1cc2ccccc2nc1Cl	4.1µM*	13%	4%	0	?	?
CCc1ccc(CNC(=O)Cc2ccc(NC(=O)C3=C(C)OCCS3)cc2)cc1	1.2µM*	1.3µM*	0.82µM*	44	1.3µM*	?
COc1ccc(N(CC(=O)Nc2ccc(OC)c(Cl)c2)S(=O)(=O)c2c(C)noc2C)cc1	21µM*	-21%	-17%	1	21µM*	?
CCOC(=O)[C@H]1[C@H]2COc3cc(OC)ccc3[C@@H]2N2C(=O)N(c3ccc(Cl)cc3)C(=O)[C@@]12C	18µM*	-6%	-9%	-1	?	-10%
CCN1C(=O)[C@H]2[C@@H](c3ccc(C(F)(F)F)cc3)N[C@]3(CCCN(Cc4cccn4C)C3=O)[C@H]2C1=O	?	3%	-13%	-6	?	.
SMILES	TDP1 cell CPT	HT1080 IDH1KD tx	HT1080-NT tox	IL1B secr inh	TDP1 cell noCPT	ELG1 repair inh
COCc1cc(N2CCCCC2)nc(-c2ccccc2)n1	10µM*	?	-9%	2	18µM*	9%
Cc1cc(S(=O)(=O)Nc2ccc(C(=O)NCc3cccnc3)cc2)ccc1F	-14%	-4%	-1%	0	-19%	1%
CCN(CC(=O)Nc1ccc(OC)cc1)C(=O)c1ccc(OCc2c(C)noc2C)cc1	-8%	4%	10%	19	-25%	.
Cc1ccc(C(=O)Nc2ccc3nc(SCC(=O)N4CCCc5ccccc54)sc3c2)cc1	12µM*	.	.	.	7.3µM*	.
Cc1cc(C)c(OCC(=O)N(Cc2cccc(F)c2)Cc2ccco2)c(C)c1	15µM*	.	.	.	18µM*	.
COc1cccc(OC)c1C(=O)Nc1cccc(NC(=O)c2cccs2)c1	-4%	1%	1%	0	-30%	-26%
COc1ccc(-n2nc(C(=O)c3cccs3)cc(-c3nc4ccccc4[nH]3)c2=N)cc1	5.8µM*	-21%	-6%	?	5.8µM*	?
Cc1ccc(-c2nc(C3CCN(S(=O)(=O)c4ccc(C(F)(F)F)cc4)CC3)no2)cc1	4%	10%	19%	5	-1%	?
Cc1cc(C)cc(C(=O)NC(CC(N)=O)c2ccc(N3CCN(C)CC3)c([N+](=O)[O-])c2)c1 (stereo not given)	2%	11%	10%	-2	2%	0%
Cc1ccc(Cn2c(=N)c(C(=O)NCc3ccco3)cc3c(=O)n4ccccc4nc32)cc1	11µM*	-6%	-10%	-8	11µM*	?
O=C(OCc1ccccc1)N1CCC2CC1c1cc(N3CCNCC3)ccc12 (stereo not given)	?	-10%	-21%	?	16µM*	.
COc1ccc(S(=O)(=O)NNC(=O)C23CC4CC(CC(C4)C2)C3)cc1[N+](=O)[O-]	-5%	-1%	-3%	-7	?	7%
O=C1COc2ccc(C(=O)COC(=O)c3ncc(Cl)c(Cl)c3Cl)cc2N1	?	2%	9%	10	-19%	11%

Screens as filed in PubChem.
